From PubChem BioAssay
Pf Dd2 growth: blocks growth of Plasmodium falciparum Dd2 parasites | activity change, % at 10 µM | actives 2.3% (n = 94,000) | P. falciparum Dd2 growth, SYBR Green, 72 h; active compounds read low; in the data active = activity change below about -80%; inconclusive = no clear call, values can overlap the other calls
C diff HTS: inhibitors of Clostridium difficile growth | Clostridium difficile clinical isolate growth, OD600, 24 h; active compounds read low | AID 1259249 | actives 0.25% (n = 86,000) | growth activity, negative = inhibition, % at 16 µg/mL (by protocol);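 active = mean growth activity at or below -80% and every replicate also at or below -80%; inconclusive = mean at or below -80% but some replicate above -80%; inactive = mean growth activity above -80%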
T cruzi growth-1: T. cruzi proliferation inhibition. T. cruzi beta-gal in NIH3T3, GalScreen luminescence, 90 h. AID 624255. actives 5.9% (n = 77,000). inhibition, % at 8.34 µM;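 active = mean inhibition above about 93%, with at least 55% of replicates each passing it, limit read from the data, passing the limit was not always enough; inconclusive = only one of those two conditions holds; inactive = neither condition holds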
T cruzi growth-2: Trypanosoma cruzi proliferation inhibition. shares compounds with T cruzi growth-1. T. cruzi beta-gal in NIH3T3, GalScreen luminescence, 90 h. inhibition, % at 8.35 µM. actives 72% (n = 5,600). AID 651739;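 active = mean replicate inhibition above about 95% and at least 55% of replicates individually reaching it, limit read from the data; inconclusive = only one of the two criteria is met; inactive = neither criterion is met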
T cruzi growth-3: Trypanosoma cruzi proliferation inhibition; shares compounds with T cruzi growth-1; T. cruzi beta-gal in NIH3T3, GalScreen luminescence, 90 h; inhibition, % at 2.09 µM; actives 21% (n = 5,600); AID 651740;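 active = mean inhibition above about 95%, with at least 55% of replicates also reaching it, limit read from the data; inconclusive = meets just one of the two conditions; inactive = meets neither condition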
3T3 cytotox: NIH/3T3 (mouse) viability loss | shares compounds with T cruzi growth-1 | NIH/3T3 viability, CellTiter-Glo ATP luminescence, 90 h | cytotoxicity (signal decrease), % at 8.35 µM | actives 14% (n = 5,600) | AID 651742;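 active = mean signal decrease across replicates above about 35% based on untreated-well scatter, with enough replicates individually passing, limit read from the data; inconclusive = no rule stated though some were filed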
NIH3T3 tox 2: kills mouse NIH/3T3 fibroblasts; shares compounds with T cruzi growth-1; NIH/3T3 viability, CellTiter-Glo ATP luminescence, 90 h; inhibition, % at 24.9 µM; actives 56% (n = 5,600);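 active = mean loss of cell viability signal at or above a set limit, and enough replicates individually reaching it; inconclusive = meets only the mean limit or only the replicate share; inactive = meets neither condition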
Each line names hits and unclear results; the compound was inactive in the other large screens (follow-up assays come after a bar, where shown). An excerpt weighted towards active compounds, which were near 6.7% of everything screened.

C[C@@H](O)C#Cc1ccc2c(c1)O[C@H](CN(C)Cc1ccccn1)[C@@H](C)CN([C@@H](C)CO)S2(=O)=O	none
C[C@H](CO)N1C[C@H](C)[C@@H](CN(C)Cc2ccc(Cl)c(Cl)c2)Oc2c(NC(=O)Nc3ccc4c(c3)OCO4)cccc2C1=O	none (no result: C diff HTS)
C[C@@H]1CN([C@@H](C)CO)C(=O)c2cccc(NC(=O)NC3CCCCC3)c2O[C@H]1CN(C)S(C)(=O)=O	none (no result: T cruzi growth-1)
O=C(NC1CCC1)[C@@H]1[C@@H](CO)[C@@H]2Cn3c(ccc(-c4ccccc4)c3=O)[C@H]1N2	none
Cc1cccc(S(=O)(=O)N2CCCCN3[C@H](CO)[C@H](c4ccc(C#CC5CC5)cc4)[C@H]3C2)c1	none
COc1cccc(NC(=O)N(C)C[C@H]2Oc3cc(C#Cc4ccc(F)cc4)ccc3S(=O)(=O)N([C@@H](C)CO)C[C@@H]2C)c1	T cruzi growth-1 inconclusive | T cruzi growth-2 99 | T cruzi growth-3 108 | 3T3 cytotox inactive | NIH3T3 tox 2 52
C[C@@H]1CN([C@H](C)CO)S(=O)(=O)c2ccc(-c3ccc(F)cc3)cc2O[C@H]1CN(C)C(=O)Nc1ccccc1F	none
O=C(NC1CCCCC1)N1CC(=O)N2[C@H](C1)[C@@H](c1ccc(-c3cccc(F)c3)cc1)[C@@H]2CO	none (no result: T cruzi growth-1)
C[C@H](CO)N1C[C@H](C)[C@H](CN(C)CC2CCCCC2)OCCCC[C@H](C)Oc2ccc(NC(=O)Nc3ccc(F)cc3)cc2C1=O	Pf Dd2 growth -87, T cruzi growth-1 115 | T cruzi growth-2 inactive | T cruzi growth-3 102 | 3T3 cytotox 118 | NIH3T3 tox 2 102
O=C(Nc1cccc(F)c1)N1CCCCN2[C@@H](CO)[C@@H](c3ccc(-c4ccncc4)cc3)[C@@H]2C1	T cruzi growth-1 inconclusive | T cruzi growth-2 104 | T cruzi growth-3 inactive | 3T3 cytotox inactive | NIH3T3 tox 2 43
CC(C)CC#Cc1ccc2c(c1)O[C@@H](CN(C)C(=O)Cc1ccncc1)[C@H](C)CN([C@H](C)CO)S2(=O)=O	none
O=C(NCC[C@H]1CC[C@@H](NC(=O)C2CCC2)[C@H](CO)O1)c1cnccn1	T cruzi growth-1 184 | T cruzi growth-2 inactive | T cruzi growth-3 inactive | 3T3 cytotox inactive | NIH3T3 tox 2 inactive
CCCNC(=O)[C@H]1[C@H](CO)[C@H]2Cn3c(ccc(-c4cccnc4)c3=O)[C@H]2N1Cc1cocn1	none (no result: T cruzi growth-1)
C[C@H](CO)N1C[C@H](C)[C@@H](CN(C)C(=O)Nc2ccc(F)cc2)Oc2cc(-c3ccc(F)cc3)ccc2S1(=O)=O	T cruzi growth-1 118 (no result: C diff HTS) | T cruzi growth-2 96 | T cruzi growth-3 inactive | 3T3 cytotox 44 | NIH3T3 tox 2 46
C[C@H]1CN([C@@H](C)CO)S(=O)(=O)c2ccc(-c3ccncc3)cc2O[C@H]1CN(C)Cc1cncnc1	T cruzi growth-1 104 | T cruzi growth-2 100 | T cruzi growth-3 inactive | 3T3 cytotox inconclusive | NIH3T3 tox 2 34
CC(C)CC#Cc1ccc2c(c1)O[C@H](CN(C)C(=O)c1ccccc1F)[C@@H](C)CN([C@@H](C)CO)S2(=O)=O	T cruzi growth-1 102.6 | T cruzi growth-2 102.6 | T cruzi growth-3 inconclusive | 3T3 cytotox inactive | NIH3T3 tox 2 105.1
C[C@H](CO)N1C[C@H](C)[C@H](CN(C)Cc2ccc3c(c2)OCO3)Oc2ccc(NC(=O)Cc3ccccc3)cc2CC1=O	T cruzi growth-1 106 | T cruzi growth-2 inactive | T cruzi growth-3 inactive | 3T3 cytotox inactive | NIH3T3 tox 2 inactive
CC(C)CC#Cc1ccc2c(c1)O[C@H](CN(C)Cc1ccccn1)[C@H](C)CN([C@@H](C)CO)S2(=O)=O	T cruzi growth-1 126 | T cruzi growth-2 100 | T cruzi growth-3 inactive | 3T3 cytotox inactive | NIH3T3 tox 2 104
COc1ccc2c3c([nH]c2c1)[C@@H](CO)N(Cc1ccncc1)CC31CN(S(C)(=O)=O)C1	none (no result: C diff HTS, T cruzi growth-1)
O=C(c1ccc2c(c1)OCO2)N1CC[C@@H]2[C@@H](CO)Nc3ccc(C#Cc4ccccc4)cc3[C@@H]21	none
O=C(C[C@@H]1CC[C@H]2[C@@H](COC[C@@H](O)CN2CC2CCCC2)O1)NCc1ccc(Cl)cc1	none (no result: T cruzi growth-1)
C[C@H]1CCCCO[C@@H](CN(C)S(=O)(=O)c2ccc(Cl)cc2)[C@@H](C)CN([C@@H](C)CO)C(=O)c2cc(NS(=O)(=O)c3ccc(Cl)cc3)ccc2O1	none
CO[C@H]1CN(C)C(=O)c2cc(NS(=O)(=O)c3ccc(C)cc3)ccc2OC[C@H](C)N(C)C[C@@H]1C	none
Cc1ccc(S(=O)(=O)N(C)C[C@@H]2Oc3c(cccc3N(C)C)C(=O)N([C@H](C)CO)C[C@@H]2C)cc1	none
C[C@H](CO)N1C[C@H](C)[C@H](CN(C)C(=O)Nc2cccc3ccccc23)Oc2ncc(-c3cccc(F)c3)cc2C1=O	none (no result: T cruzi growth-1)
CO[C@@H]1CN(C)C(=O)c2ccc(NC(=O)c3ccccc3F)cc2OC[C@H](C)NC[C@@H]1C	none (no result: C diff HTS)
CC(C)CC#Cc1ccc2c(c1)O[C@@H](CN(C)Cc1ccccn1)[C@H](C)CN([C@@H](C)CO)S2(=O)=O	T cruzi growth-1 131 | T cruzi growth-2 109 | T cruzi growth-3 inactive | 3T3 cytotox inactive | NIH3T3 tox 2 103
COc1ccc(NC(=O)N2CC3(C2)CN(C(=O)c2cccnc2)[C@H](CO)c2[nH]c4cc(OC)ccc4c23)cc1	none (no result: T cruzi growth-1)
O=C(C[C@@H]1CC[C@@H](NC(=O)c2ccc3c(c2)OCO3)[C@H](CO)O1)NC1Cc2ccccc2C1	none (no result: C diff HTS)
C[C@@H]1CN([C@H](C)CO)S(=O)(=O)c2ccc(C#Cc3ccncc3)cc2O[C@H]1CN(C)C(=O)C1CCCCC1	none
C[C@@H]1CCCCO[C@@H](CN(C)C(=O)Nc2ccc3c(c2)OCO3)[C@@H](C)CN([C@@H](C)CO)C(=O)c2cc(NC(=O)c3ccccc3)ccc2O1	none (no result: T cruzi growth-1)
CC(C)C#Cc1cnc2c(c1)C(=O)N([C@@H](C)CO)C[C@@H](C)[C@@H](CN(C)C(=O)C1CCC1)O2	none (no result: Pf Dd2 growth)
COc1ccc(S(=O)(=O)N2CC[C@@H]3[C@H](CO)Nc4ccc(-c5ccc(C#N)cc5)cc4[C@@H]32)cc1	T cruzi growth-1 109 | T cruzi growth-2 101 | T cruzi growth-3 103 | 3T3 cytotox 42 | NIH3T3 tox 2 49
C[C@@H]1CCCCO[C@@H](CN(C)Cc2ccc(C(=O)O)cc2)[C@H](C)CN([C@H](C)CO)C(=O)c2cc(NC(=O)CCCN(C)C)ccc2O1	none
C[C@@H]1CN([C@H](C)CO)C(=O)c2cccc(NC(=O)C3CC3)c2O[C@H]1CN(C)C(=O)Nc1ccc(C(F)(F)F)cc1	none
Cc1ccc(S(=O)(=O)Nc2ccc3c(c2)C(=O)N([C@H](C)CO)C[C@H](C)[C@@H](CN(C)S(=O)(=O)c2ccc(Cl)cc2)OCCCC[C@@H](C)O3)cc1	T cruzi growth-1 108 | T cruzi growth-2 106 | T cruzi growth-3 inactive | 3T3 cytotox inactive | NIH3T3 tox 2 45
